High-throughput results from PubChem BioAssay.
Shown are actives, neighbours in structure and some others; about 19% of the full set was active somewhere.
Shiga toxin inh = blocks Shiga toxin action in Vero cells; AID 2315; inhibition, % at 38.7 µM; Vero cells, Shiga toxin protein synthesis inhibition reporter; 9.2% of 290,000 active; in the data active = inhibition mostly above about 28%, no sharp cut-off; inactive = mostly below about 43%; note: 0% is about no effect
SARS PLP yeast = inhibitors of SARS-CoV papain-like protease in yeast. Potency, µM (doses to about 32.9 µM), inactives show at the highest dose activity, positive = growth rescue, usual class: activators. 0.19% of 330,000 active. AID 485353. S. cerevisiae expressing SARS-CoV PLpro, growth rescue; calls by dose curve; note: potency is the fitted concentration of half-maximal effect; 0% is about no effect; nearly all actives have a fitted effect of over 55% in size
Pf growth 96h = inhibits malaria parasite growth, 96 h; Potency, µM (doses to about 28.7 µM), for inactives: at the highest dose activity change, negative = inhibition, hits mostly inhibitors; P. falciparum luciferase reporter growth, 96 h; 6.9% of 320,000 active; note: potency is the fitted concentration of half-maximal effect; % is set by controls: 0 for no effect and ±100 for the full control effect
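Infected RBCs, 2% Hct / 0.05% parasitemia final; luciferase-reporter P. falciparum; cpd 96 h, 37 C, 5% CO2; luciferase detection reagent; luminescence.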
Pf growth 48h = P. falciparum growth inhibition at 48 hours (one generation) | 5.9% of 310,000 active | P. falciparum luciferase growth in erythrocytes, 48 h | Potency, µM (top dose mostly 28.7 µM), inactives show at the top dose activity change, negative = inhibition, hits mostly inhibitors; note: potency is the fitted concentration of half-maximal effect; % is set by controls: 0 for no effect and ±100 for the full control effect
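Compounds are pin-transferred into medium, infected erythrocytes (2% hematocrit, 0.1% parasitemia final) are added, and plates sit one parasite generation at 37 C in 5% CO2. Detection reagent is then added and luminescence measured.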
CHX counter = counter-screen for Shiga toxin inhibitors: cycloheximide protein synthesis inhibition; cell reporter, cycloheximide protein synthesis inhibition counterscreen; max response, %; 12% of 300,000 active; AID 2314; in the data active = max response mostly above about 13%, no sharp cut-off; inactive = mostly below about 14%; note: read at 38.3 µM for the half of the compounds with a filed dose; 0% is about no effect
AMA1 RON2 block = disrupts binding of P. falciparum AMA1 to RON2. 0.2% of 360,000 active. AlphaScreen AMA1-biotinylated RON2 peptide binding. Potency, µM (titrated, usually from 58.2 µM), for the others: top-dose activity change, negative = inhibition, usual class: inhibitors;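 note: potency is the fitted concentration of half-maximal effect; 0% = vehicle wells and -100% = peptide control; nearly all actives have a fitted effect of over 45% in size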
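AMA1 (3D7) with his tag at 25 nM final met compounds first, then biotinylated RON2 peptide at 25 nM; detection used donor plus acceptor beads, 10 µg/mL apiece, read by AlphaScreen after 30 min at room temperature.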
The depositor's hits bear a star. Unless noted, calls come from the whole dose curve; as a rule, active = well fitted curve in the direction sought with a large enough effect; inconclusive = small, poorly fitted or top-dose-only effect, or another doubt; inactive = no such curve, though single readings can be large; an effect the other way counts as inactive or inconclusive.

Screening COc1ccccc1Nc1nc(-c2ccccc2)nc2ccccc12 returned Shiga toxin inh -5, SARS PLP yeast -2%, Pf growth 96h -1%, Pf growth 48h 6%, CHX counter -1 and AMA1 RON2 block 90%.
Screening COC(=O)c1sccc1NC(=S)N1CCCC(C)C1 (stereo not drawn) returned Shiga toxin inh 26, SARS PLP yeast -14%, Pf growth 96h inconclusive, Pf growth 48h 12µM*, CHX counter -3 and AMA1 RON2 block -5%.
`COc1ccc(N2CCN(C(CNC(=O)C(=O)NC3CC3)c3ccco3)CC2)cc1` (stereo not drawn) gave SARS PLP yeast 1%, Pf growth 96h 23%, Pf growth 48h 19% and AMA1 RON2 block 2%.
`COc1ccc(/C=N/Nc2nc(-c3ccc(C)cc3)c(NC(C)=O)s2)cc1OC` gave Shiga toxin inh 55*, SARS PLP yeast 1%, Pf growth 96h 1.2µM*, Pf growth 48h 1.2µM*, CHX counter 34* and AMA1 RON2 block 5%.
`CC(=O)N1CCN(c2ccc(NCc3ccc(-c4ccc(Br)cc4)o3)cc2)CC1` gave SARS PLP yeast -3%.
`CCN1CCN(C(=O)C(C)Nc2ccc(OC)cc2OC)CC1` (stereo not drawn) gave Shiga toxin inh 1, SARS PLP yeast 3%, Pf growth 96h 0%, Pf growth 48h inconclusive, CHX counter -2 and AMA1 RON2 block -9%.
COc1ccc(-c2cc(=O)[nH][nH]2)cc1OC was read as Shiga toxin inh 2, SARS PLP yeast 11%, Pf growth 48h 12µM*, CHX counter 1 and AMA1 RON2 block -7%.
Screening O=C(O)C1CCCCC1C(=O)Nc1nc(-c2ccc(Cl)s2)cs1 (stereo not drawn) returned Shiga toxin inh 2, SARS PLP yeast 9%, Pf growth 96h -17%, Pf growth 48h 34%, CHX counter -1 and AMA1 RON2 block 0%.
COc1ccc(N2CCN(C(=O)CSc3nnc4n3C(C)(C)Cc3ccccc3-4)CC2)cc1 was read as Shiga toxin inh 33, SARS PLP yeast -3%, Pf growth 96h inconclusive, Pf growth 48h 12µM*, CHX counter 7 and AMA1 RON2 block -2%.
`CCN(CC)C(=O)CSc1nc(-c2cccs2)cc(-c2cccs2)c1C#N` gave Shiga toxin inh -9, SARS PLP yeast 7%, Pf growth 96h inconclusive, Pf growth 48h 8.3µM*, CHX counter -1 and AMA1 RON2 block -4%.
`CCn1c(SCC(=O)Nc2ccc(C)cc2)nnc1-c1ccc(O)cc1` gave Shiga toxin inh -11, SARS PLP yeast 2%, Pf growth 96h 2.6µM*, Pf growth 48h inconclusive, CHX counter -2 and AMA1 RON2 block 27%.
`COc1ccc(CN(C)CC(O)COc2ccc(C(=O)c3ccccc3)cc2)c(OC)c1OC` (stereo not drawn) gave Shiga toxin inh -3, SARS PLP yeast 4%, Pf growth 96h inconclusive, Pf growth 48h inconclusive, CHX counter -3 and AMA1 RON2 block 1%.
`COc1ccc(C(O)(C(=O)NNc2ccc(C)cc2)c2cccs2)cc1` (stereo not drawn) gave Shiga toxin inh 2, SARS PLP yeast -3%, Pf growth 48h 1%, CHX counter -1 and AMA1 RON2 block -11%.
COc1ccc(CCC(=O)Nc2cc(S(=O)(=O)N3CCCCC3)ccc2N(C)C)cc1 was read as SARS PLP yeast 2%, Pf growth 96h inconclusive, Pf growth 48h 10µM* and AMA1 RON2 block -8%.
`CCOC(=O)C(C)Sc1ncc(-c2ccccc2)cn1` (stereo not drawn) gave Shiga toxin inh 70*, SARS PLP yeast 0%, Pf growth 96h -13%, Pf growth 48h inconclusive, CHX counter 58* and AMA1 RON2 block 16%.
CCOc1ccc(C(=O)Nc2ccc3[nH]ncc3c2)cc1 was read as Shiga toxin inh 32, SARS PLP yeast 3%, Pf growth 96h 12µM*, Pf growth 48h 183%, CHX counter 19* and AMA1 RON2 block 19%.
Screening COc1ccc(-c2noc(-c3cc(C)cc(C)c3)n2)cc1OC returned Shiga toxin inh -15, SARS PLP yeast 8%, Pf growth 96h inconclusive, CHX counter -7 and AMA1 RON2 block -2%.
Nc1nc(SCC(=O)Nc2ncc(Cl)cc2Cl)n[nH]1 was read as SARS PLP yeast -1%, Pf growth 96h 8%, Pf growth 48h 10% and AMA1 RON2 block -20%.
CC(CCc1ccc(O)cc1)NC1c2ccccc2-c2ccccc21 (stereo not drawn) was read as SARS PLP yeast 3%, Pf growth 96h inconclusive, Pf growth 48h 15µM*, CHX counter 4 and AMA1 RON2 block -5%.
COc1ccc(C(=O)C2CCCN(C(=O)C3=CCCC3)C2)c(C)c1 (stereo not drawn) was read as Shiga toxin inh -18, SARS PLP yeast -3%, Pf growth 96h inconclusive, Pf growth 48h -11%, CHX counter -2 and AMA1 RON2 block -6%.
Screening c1cncc(-c2nnc(C3CCCCC3)o2)c1 returned Shiga toxin inh 5, SARS PLP yeast -1%, Pf growth 96h inconclusive, Pf growth 48h 19%, CHX counter -2 and AMA1 RON2 block -1%.
CN1CCN(C2=C(Cl)C(=O)N(CCc3ccccc3)C2=O)CC1 was read as Shiga toxin inh 40*, SARS PLP yeast 5%, Pf growth 96h -92%, Pf growth 48h 52%, CHX counter 48* and AMA1 RON2 block -3%.
`O=C(CSc1nnc(NC(=O)c2ccco2)s1)Nc1ccccc1Br` gave Shiga toxin inh -17, SARS PLP yeast 1%, Pf growth 96h 9%, Pf growth 48h 3%, CHX counter -7 and AMA1 RON2 block 10%.
Screening COc1ccc(CCNC(=O)C(=O)NCC2OCCN2S(=O)(=O)c2cccs2)cc1 (stereo not drawn) returned Shiga toxin inh -7, SARS PLP yeast -3%, Pf growth 96h -11%, Pf growth 48h -2%, CHX counter -2 and AMA1 RON2 block 14%.
`O=C(NCCC1=CCCCC1)C1CCC(CNc2c(N3CCCCC3)c(=O)c2=O)CC1` (stereo not drawn) gave Shiga toxin inh 3, SARS PLP yeast -2%, Pf growth 96h inconclusive, Pf growth 48h 9.3µM*, CHX counter 0 and AMA1 RON2 block -13%.
`CCC(=O)Nc1cccc2ccccc12` gave Shiga toxin inh -3, SARS PLP yeast 0%, Pf growth 96h 28%, Pf growth 48h 20%, CHX counter -4 and AMA1 RON2 block -7%.
For CC(C)N1CCC(C)(C(=O)Nc2ccc(-n3cccc3)cc2)C1 (stereo not drawn) the results were AMA1 RON2 block -3%.
